A selection: hits, their analogues and other compounds. The true share with any hit is near 19%.
TDP1 block – blocks human tyrosyl-DNA phosphodiesterase 1 | recombinant TDP1, AlphaScreen DNA substrate cleavage | Potency, µM (series often up to 130 µM), most hits filed as inhibitors | hit rate 0.28% among 350,000 | AID 485290; also: nearly all actives have a fitted effect of over 40% in size
Target sequence (Q9NUW8 whole entry, looked up): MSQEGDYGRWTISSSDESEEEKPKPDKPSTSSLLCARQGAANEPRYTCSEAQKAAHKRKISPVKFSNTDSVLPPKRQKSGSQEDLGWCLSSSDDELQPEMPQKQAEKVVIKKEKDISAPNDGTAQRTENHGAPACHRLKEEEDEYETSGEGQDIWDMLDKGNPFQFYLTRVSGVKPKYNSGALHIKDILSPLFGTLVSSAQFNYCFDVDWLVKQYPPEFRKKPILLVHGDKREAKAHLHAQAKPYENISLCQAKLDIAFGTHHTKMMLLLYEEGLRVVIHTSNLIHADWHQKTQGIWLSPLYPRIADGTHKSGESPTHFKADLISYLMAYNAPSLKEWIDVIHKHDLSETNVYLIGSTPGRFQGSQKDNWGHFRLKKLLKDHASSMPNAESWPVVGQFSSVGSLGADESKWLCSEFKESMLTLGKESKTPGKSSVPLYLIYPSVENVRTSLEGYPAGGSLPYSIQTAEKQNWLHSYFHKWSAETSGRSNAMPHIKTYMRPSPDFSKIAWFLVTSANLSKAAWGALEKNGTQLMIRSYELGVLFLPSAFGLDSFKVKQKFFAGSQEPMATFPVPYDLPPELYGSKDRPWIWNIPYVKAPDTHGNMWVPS
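Enzyme-compound mixtures sat 15 min at room temperature, followed by a 5 min reaction with 15 nM final substrate and 10 min with AlphaScreen beads. Recombinant human Tdp1 was used at 1 nM final.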
DT40 TDP1 no CPT – qHTS for Inhibitors of human tyrosyl-DNA phosphodiesterase 1 (TDP1): qHTS in cells in absence of CPT. DT40 Tdp1-/- hTDP1 cells, no CPT, ATP luminescence, 48 h. Potency, µM (titrated, usually from 46.2 µM), actives largely listed as inhibitors. hit rate 15% among 420,000; also: nearly all actives have a fitted effect of over 55% in size
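Camptothecin absent (DMSO only). Human TDP1-complemented DT40 knockout cells, 400 cells/well, 37 °C for minimum 48 hr; ATP measured via CellTiter-Glo, 30 min dark incubation, luminescence.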
HepG2 viability – counter-screen for TGF-b inhibitors: cytotoxicity in HepG2 cells; AID 588856; hit rate 0.76% among 410,000; Potency, µM (top dose mostly 46.1 µM), usual class: cytotoxic; HepG2 CAGA-GFP viability, ATP luminescence, 18 h
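HepG2 CAGA-GFP cells (1000/well, DMEM with 1% FBS) received compound, then TGF-beta at 500 pg/mL final, and were incubated 18 hours at 37 degrees C. Viability was read by CellTiter-Glo luminescence. Media-only wells were set as complete cell-killing and DMSO as no toxicity.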
TGFb inhibitor – inhibitors of TGF-b signaling; HepG2 CAGA-GFP TGF-b/SMAD3 reporter, GFP fluorescence, 18 h; TGF-beta stimulated, 500 pg/mL final; Potency, µM (top dose mostly 46.1 µM), usual class: inhibitors; hit rate 1.2% among 410,000; also: nearly all actives have a fitted effect of over 65% in size
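Per well, imaged GFP fluorescence of HEPG2 CAGA-GFP cells gives the signal; cells get compound, then TGF-beta (500 pg/mL final), 18 h at 37 degrees C; %Activity versus -TGF-beta and +DMSO controls.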
IL1B secr inh – inflammasome signaling inhibition, IL-1 beta readout. hit rate 4.7% among 360,000. AID 743279. THP-1 LPS/ATP IL-1B secretion, AlphaLISA, 16 h; stronger effect = lower value. activity change, % at 57.5 µM; in the data active = activity change below about -50%; inconclusive = mostly about -30% to -49%
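Secreted IL-1B measured by AlphaLISA bead assay after 16 h compound exposure of THP-1 cells; compounds (final up to 57.5 uM) added 1 h before LPS (250 ng/mL) and ATP (1.25 mM) stimulation; lower signal means less secretion.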
TDP1 cell CPT – DT40-hTDP1 cell growth loss with CPT | chicken DT40 Tdp1-/-;hTDP1 cells + 20 nM CPT, ATP luminescence, 48 h | hit rate 12% among 420,000 | AID 686979 | Potency, µM (titrated, usually from 46.2 µM), hits mostly inhibitors; also: nearly all actives have a fitted effect of over 55% in size
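Cell growth measured by CellTiter-Glo luminescence after a minimum 48 h, 37 C compound exposure with 20 nM CPT in Tdp1-knockout DT40 cells stably expressing hTDP1, seeded 400/well; qHTS titration format.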
Hits are given with their value. Unless noted, calls follow the shape of the dose curve; as a rule, active = well fitted curve in the direction sought with a large enough effect; inconclusive = small, poorly fitted or top-dose-only effect, or another doubt; inactive = no such curve, though single readings can be large; an effect the other way counts as inactive or inconclusive.

What do the screens show for `CN(C)S(=O)(=O)N1CCC(Oc2ccc(C(=O)N3CCCCCCC3)cc2)CC1`?
TDP1 block: inactive; DT40 TDP1 no CPT: 16µM; HepG2 viability: inactive; TGFb inhibitor: inactive; IL1B secr inh: inactive; TDP1 cell CPT: 16µM

What do the screens show for `Cc1cccnc1C(NC(=O)C1CCN(Cc2ccc(Cl)cc2)CC1)c1ccccc1` (centres undefined)?
DT40 TDP1 no CPT: 16µM; HepG2 viability: inactive; TGFb inhibitor: inactive; IL1B secr inh: inconclusive; TDP1 cell CPT: 16µM

Results for Cc1cccc(C)c1NC(=O)c1sccc1SCc1cccc(C(F)(F)F)c1 ?
TDP1 block: inactive; DT40 TDP1 no CPT: 18µM; HepG2 viability: inactive; TGFb inhibitor: inconclusive; IL1B secr inh: inconclusive; TDP1 cell CPT: 16µM

How did C=C1C=C(C(F)F)n2ncc(C(=O)N3CCc4ccccc4C3)c2N1 do in these assays?
DT40 TDP1 no CPT: inconclusive; HepG2 viability: inactive; TGFb inhibitor: inactive; TDP1 cell CPT: inconclusive

What do the screens show for `COc1cccc(Nc2sc(C(=O)c3ccc(F)cc3)c(N)c2C(=O)NCc2ccc(Cl)cc2)c1`?
TDP1 block: inactive; DT40 TDP1 no CPT: 21µM; HepG2 viability: inactive; TGFb inhibitor: inconclusive; TDP1 cell CPT: inactive

How did COc1ccc([C@H]2/C=C\CN(S(=O)(=O)c3ccc(C)cc3)[C@@H](C)C(=O)N2Cc2ccc(F)cc2)cc1 do in these assays?
DT40 TDP1 no CPT: inconclusive; HepG2 viability: inactive; TGFb inhibitor: inconclusive; IL1B secr inh: inactive; TDP1 cell CPT: 18.4µM

Results for Cc1cc(C)c(OCC(=O)OC(C)C(=O)NCc2ccccc2)c(C)c1 (centres undefined) ?
TDP1 block: inactive; DT40 TDP1 no CPT: inactive; HepG2 viability: inactive; TGFb inhibitor: inactive; IL1B secr inh: inactive; TDP1 cell CPT: inactive

How did CCc1ccccc1NC(=O)Cn1nc(-c2cc(C)ccc2C)c2c(c1=O)CCCC2 do in these assays?
TDP1 block: inactive; DT40 TDP1 no CPT: 14.6µM; HepG2 viability: inactive; TGFb inhibitor: inconclusive; TDP1 cell CPT: inconclusive

What do the screens show for `NC(Cc1ccc(C(F)(F)F)cc1)c1csc(Nc2nccc(C(F)(F)F)n2)n1` (centres undefined)?
DT40 TDP1 no CPT: inconclusive; HepG2 viability: inactive; TGFb inhibitor: inconclusive; IL1B secr inh: inactive; TDP1 cell CPT: inconclusive

Results for O=S1(=O)CCOC[C@H](Cc2ccccc2)N1Cc1cccc(C(F)(F)F)c1 ?
DT40 TDP1 no CPT: inconclusive; HepG2 viability: inactive; TGFb inhibitor: inactive; IL1B secr inh: inactive; TDP1 cell CPT: 18.4µM

How did Cc1cc(NCc2ccccc2Cl)n2cnnc2n1 do in these assays?
TDP1 block: inactive; DT40 TDP1 no CPT: 9.2µM; HepG2 viability: inactive; TGFb inhibitor: inconclusive; TDP1 cell CPT: 11.6µM

What do the screens show for `COc1ccc2c(c1)Cc1sc(NC(=O)c3cccs3)nc1-2`?
TDP1 block: inactive; DT40 TDP1 no CPT: 21µM; HepG2 viability: inactive; TGFb inhibitor: inactive; IL1B secr inh: inactive; TDP1 cell CPT: inconclusive

How did CCc1ccc(-n2nc3cc(C)c(N)cc3n2)cc1 do in these assays?
TDP1 block: inactive; DT40 TDP1 no CPT: inactive; HepG2 viability: inactive; TGFb inhibitor: inactive; IL1B secr inh: inactive; TDP1 cell CPT: inactive

Results for Cc1ccc(-c2nc3ccc(Cl)cn3c2CC(C)(C)C)cc1 ?
DT40 TDP1 no CPT: inactive; HepG2 viability: inactive; TGFb inhibitor: inactive; IL1B secr inh: inactive; TDP1 cell CPT: inconclusive

Results for Cc1nc2sccn2c(=O)c1S(=O)(=O)NCc1ccc(F)cc1 ?
TDP1 block: inactive; DT40 TDP1 no CPT: inactive; HepG2 viability: inactive; TGFb inhibitor: inactive; TDP1 cell CPT: inactive

What do the screens show for `COc1ccccc1-c1oc2ccccc2c1C#CC(C)(C)O`?
TDP1 block: inactive; DT40 TDP1 no CPT: inconclusive; HepG2 viability: inactive; TGFb inhibitor: inconclusive; IL1B secr inh: inactive; TDP1 cell CPT: inconclusive
